Assay results as given in the supplement of paper PMC11001985.
A number with no mark means an inactive call.

Compound: C#CCNC(=O)CCSSCCC(=O)NCCc1ccc(C=O)c(C=O)c1
Assay: lysine labeling ratio R10:1 (500 µM / 50 µM probe), SILAC-ABPP in living cells; higher = lower intrinsic lysine reactivity toward the probe, active = 2 or less
Settings: HeLa; probe concentrations 500 vs 50 µM
Method in brief: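 An alkyne-tagged lysine probe with a disulfide linker labelled living HeLa cells in PBS at room temperature at either 50 µM or 500 µM, using SILAC light and heavy cells in forward and reverse label swaps. Lysates were mixed, clicked to biotin-azide, trypsin-digested, enriched on neutravidin, DTT-released, alkylated and measured by LC-MS/MS on a TIMS-TOF Pro. Each lysine's R is the filtered median high-probe/low-probe MS1 peptide ratio, combined as the median over forward and reverse replicates, with 20 as the upper limit.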

UniProt O75369, sequence (O75369 whole entry): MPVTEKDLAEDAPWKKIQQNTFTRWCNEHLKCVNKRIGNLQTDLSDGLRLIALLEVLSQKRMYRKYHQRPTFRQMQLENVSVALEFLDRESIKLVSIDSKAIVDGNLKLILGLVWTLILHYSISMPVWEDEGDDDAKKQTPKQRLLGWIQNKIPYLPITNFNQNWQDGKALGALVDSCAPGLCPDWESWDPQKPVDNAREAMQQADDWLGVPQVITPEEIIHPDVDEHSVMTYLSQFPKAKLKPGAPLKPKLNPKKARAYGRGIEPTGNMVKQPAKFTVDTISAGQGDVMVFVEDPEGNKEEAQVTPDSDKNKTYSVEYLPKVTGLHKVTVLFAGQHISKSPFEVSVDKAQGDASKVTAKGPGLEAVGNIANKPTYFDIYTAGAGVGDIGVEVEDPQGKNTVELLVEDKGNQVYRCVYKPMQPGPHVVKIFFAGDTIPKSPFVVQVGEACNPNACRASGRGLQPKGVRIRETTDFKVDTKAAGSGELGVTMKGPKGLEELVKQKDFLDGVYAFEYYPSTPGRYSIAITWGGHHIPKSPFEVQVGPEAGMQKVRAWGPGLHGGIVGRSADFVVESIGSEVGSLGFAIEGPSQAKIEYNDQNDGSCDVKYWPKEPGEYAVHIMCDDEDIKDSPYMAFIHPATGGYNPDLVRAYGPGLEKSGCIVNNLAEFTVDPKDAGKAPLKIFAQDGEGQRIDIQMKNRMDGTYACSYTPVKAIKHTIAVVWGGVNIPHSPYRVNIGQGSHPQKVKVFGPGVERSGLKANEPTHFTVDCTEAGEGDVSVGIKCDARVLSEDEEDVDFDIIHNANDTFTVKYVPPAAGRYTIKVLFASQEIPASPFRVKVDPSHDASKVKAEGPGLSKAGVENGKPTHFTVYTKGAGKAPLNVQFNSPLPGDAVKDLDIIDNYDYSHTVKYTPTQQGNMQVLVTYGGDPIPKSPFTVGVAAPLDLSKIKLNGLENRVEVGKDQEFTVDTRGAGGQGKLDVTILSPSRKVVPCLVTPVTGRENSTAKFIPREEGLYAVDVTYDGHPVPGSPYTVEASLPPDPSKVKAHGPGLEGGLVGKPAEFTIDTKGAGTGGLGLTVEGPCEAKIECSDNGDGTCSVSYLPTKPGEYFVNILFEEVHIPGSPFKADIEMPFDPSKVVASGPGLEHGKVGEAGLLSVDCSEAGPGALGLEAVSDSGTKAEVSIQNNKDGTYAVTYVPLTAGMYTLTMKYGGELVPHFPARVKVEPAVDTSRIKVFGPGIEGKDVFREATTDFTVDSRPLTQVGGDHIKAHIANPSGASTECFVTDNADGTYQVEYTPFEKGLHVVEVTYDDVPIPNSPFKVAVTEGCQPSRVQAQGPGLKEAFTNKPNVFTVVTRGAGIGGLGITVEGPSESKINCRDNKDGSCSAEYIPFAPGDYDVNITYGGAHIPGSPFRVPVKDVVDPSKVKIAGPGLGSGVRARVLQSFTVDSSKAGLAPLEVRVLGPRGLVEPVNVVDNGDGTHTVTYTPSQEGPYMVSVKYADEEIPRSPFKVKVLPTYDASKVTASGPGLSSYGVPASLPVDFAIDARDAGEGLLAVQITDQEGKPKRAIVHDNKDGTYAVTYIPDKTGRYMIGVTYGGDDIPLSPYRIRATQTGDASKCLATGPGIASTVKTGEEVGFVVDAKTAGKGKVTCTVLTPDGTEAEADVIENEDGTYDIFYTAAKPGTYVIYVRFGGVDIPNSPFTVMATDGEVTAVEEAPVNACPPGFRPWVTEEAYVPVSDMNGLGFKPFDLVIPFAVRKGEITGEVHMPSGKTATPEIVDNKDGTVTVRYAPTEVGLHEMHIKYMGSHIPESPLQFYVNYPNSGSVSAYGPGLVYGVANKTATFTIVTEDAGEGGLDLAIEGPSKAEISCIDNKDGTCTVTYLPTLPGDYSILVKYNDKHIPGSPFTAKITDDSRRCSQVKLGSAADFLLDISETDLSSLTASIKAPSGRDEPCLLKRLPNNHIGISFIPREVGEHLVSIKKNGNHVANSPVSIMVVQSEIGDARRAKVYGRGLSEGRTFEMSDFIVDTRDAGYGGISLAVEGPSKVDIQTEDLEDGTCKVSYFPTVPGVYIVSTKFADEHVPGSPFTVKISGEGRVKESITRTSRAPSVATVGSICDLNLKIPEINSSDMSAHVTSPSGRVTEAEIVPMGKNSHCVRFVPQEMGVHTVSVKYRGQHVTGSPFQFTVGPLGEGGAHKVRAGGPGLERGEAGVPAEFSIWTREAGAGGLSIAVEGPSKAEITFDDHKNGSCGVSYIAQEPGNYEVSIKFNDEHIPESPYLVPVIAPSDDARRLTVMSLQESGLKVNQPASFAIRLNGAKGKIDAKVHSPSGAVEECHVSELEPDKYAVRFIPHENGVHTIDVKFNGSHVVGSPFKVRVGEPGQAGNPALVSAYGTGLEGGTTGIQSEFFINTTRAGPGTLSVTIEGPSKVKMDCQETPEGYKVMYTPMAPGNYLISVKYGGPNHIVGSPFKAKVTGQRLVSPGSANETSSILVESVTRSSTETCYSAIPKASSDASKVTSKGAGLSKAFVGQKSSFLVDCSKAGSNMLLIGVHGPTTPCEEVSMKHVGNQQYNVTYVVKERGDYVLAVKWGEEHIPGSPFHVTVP
UniProt P04439, sequence (P04439 whole entry): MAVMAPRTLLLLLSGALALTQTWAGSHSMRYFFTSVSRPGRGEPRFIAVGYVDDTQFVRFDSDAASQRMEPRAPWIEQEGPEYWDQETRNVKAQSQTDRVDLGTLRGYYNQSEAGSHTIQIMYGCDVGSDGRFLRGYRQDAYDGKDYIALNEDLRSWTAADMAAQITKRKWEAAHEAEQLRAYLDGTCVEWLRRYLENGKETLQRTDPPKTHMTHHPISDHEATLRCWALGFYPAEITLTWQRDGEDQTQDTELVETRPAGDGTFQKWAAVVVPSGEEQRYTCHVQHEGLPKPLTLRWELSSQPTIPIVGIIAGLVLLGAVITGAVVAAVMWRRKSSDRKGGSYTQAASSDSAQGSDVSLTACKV
UniProt O95490, sequence (O95490 whole entry): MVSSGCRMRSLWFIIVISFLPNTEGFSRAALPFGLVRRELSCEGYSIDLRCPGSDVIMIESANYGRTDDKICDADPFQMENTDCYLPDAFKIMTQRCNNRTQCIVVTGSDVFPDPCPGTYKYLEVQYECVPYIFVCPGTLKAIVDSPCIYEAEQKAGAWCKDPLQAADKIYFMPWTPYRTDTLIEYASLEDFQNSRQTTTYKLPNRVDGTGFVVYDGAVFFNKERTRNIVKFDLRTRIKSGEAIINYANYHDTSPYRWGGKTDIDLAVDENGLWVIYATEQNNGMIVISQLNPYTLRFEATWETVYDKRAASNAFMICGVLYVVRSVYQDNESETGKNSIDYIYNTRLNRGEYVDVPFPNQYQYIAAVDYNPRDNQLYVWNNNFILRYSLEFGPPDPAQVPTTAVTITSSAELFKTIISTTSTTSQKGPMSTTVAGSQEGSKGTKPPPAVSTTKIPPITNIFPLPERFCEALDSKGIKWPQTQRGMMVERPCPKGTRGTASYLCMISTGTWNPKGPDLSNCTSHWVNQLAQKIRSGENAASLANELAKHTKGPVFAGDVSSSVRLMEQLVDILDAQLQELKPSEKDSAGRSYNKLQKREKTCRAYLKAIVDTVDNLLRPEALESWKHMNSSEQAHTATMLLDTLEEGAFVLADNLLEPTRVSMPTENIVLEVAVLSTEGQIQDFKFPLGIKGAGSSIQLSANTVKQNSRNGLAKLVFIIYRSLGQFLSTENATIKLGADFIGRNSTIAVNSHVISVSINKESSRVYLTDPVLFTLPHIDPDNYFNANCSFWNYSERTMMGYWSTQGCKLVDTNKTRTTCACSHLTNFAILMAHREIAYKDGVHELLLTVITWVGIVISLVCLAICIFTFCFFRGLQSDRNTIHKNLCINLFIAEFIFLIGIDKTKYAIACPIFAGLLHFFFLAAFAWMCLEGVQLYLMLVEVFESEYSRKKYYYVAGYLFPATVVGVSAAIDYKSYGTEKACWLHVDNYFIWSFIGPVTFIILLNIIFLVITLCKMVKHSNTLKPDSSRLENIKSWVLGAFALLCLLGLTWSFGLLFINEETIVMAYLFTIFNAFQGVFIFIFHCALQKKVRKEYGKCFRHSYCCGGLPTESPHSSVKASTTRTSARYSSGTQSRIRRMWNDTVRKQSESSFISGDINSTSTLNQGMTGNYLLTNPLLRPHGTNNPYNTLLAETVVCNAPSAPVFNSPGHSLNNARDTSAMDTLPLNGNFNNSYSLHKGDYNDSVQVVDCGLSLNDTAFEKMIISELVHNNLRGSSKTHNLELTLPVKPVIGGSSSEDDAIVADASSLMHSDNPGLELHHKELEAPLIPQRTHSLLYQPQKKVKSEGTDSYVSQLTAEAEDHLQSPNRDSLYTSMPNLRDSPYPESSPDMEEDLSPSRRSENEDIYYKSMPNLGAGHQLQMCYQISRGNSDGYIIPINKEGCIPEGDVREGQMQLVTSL
UniProt P12956, sequence (P12956 whole entry): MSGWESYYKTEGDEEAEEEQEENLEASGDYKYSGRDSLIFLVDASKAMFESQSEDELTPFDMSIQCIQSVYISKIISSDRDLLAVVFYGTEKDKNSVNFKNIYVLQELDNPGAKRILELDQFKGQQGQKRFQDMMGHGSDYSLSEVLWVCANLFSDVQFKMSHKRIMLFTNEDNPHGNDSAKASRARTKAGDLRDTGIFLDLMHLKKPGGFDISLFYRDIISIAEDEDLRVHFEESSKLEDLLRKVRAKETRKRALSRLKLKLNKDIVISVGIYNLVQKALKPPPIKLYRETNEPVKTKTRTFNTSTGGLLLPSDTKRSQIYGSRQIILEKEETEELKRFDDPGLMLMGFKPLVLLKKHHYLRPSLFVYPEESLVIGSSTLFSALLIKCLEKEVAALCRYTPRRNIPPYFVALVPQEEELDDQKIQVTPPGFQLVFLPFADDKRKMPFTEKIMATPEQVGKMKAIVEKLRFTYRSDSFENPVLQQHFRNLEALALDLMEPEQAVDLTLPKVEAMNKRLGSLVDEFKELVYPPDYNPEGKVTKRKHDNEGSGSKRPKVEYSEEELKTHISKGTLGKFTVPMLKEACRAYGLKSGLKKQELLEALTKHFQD

Target	lysine labeling ratio R10:1
FLNB (lysine site: K987) (UniProt O75369)	5.99
ITGA1 (lysine site: K292) (UniProt P56199)	2.63
ANXA3 (lysine site: K263) (UniProt P12429)	1.92 (active)
FRAS1 (lysine site: K2521) (UniProt Q86XX4)	2.03
VASN (lysine site: K333) (UniProt Q6EMK4)	1.84 (active)
NRP1 (lysine site: K407) (UniProt O14786)	3.76
UniProt P83731 (lysine site: K93)	6.58
FLNA (lysine site: K1824) (UniProt P21333)	5.16
XRCC6 (lysine site: K238) (UniProt P12956)	0.959 (active)
IARS (lysine site: K903) (UniProt P41252)	1.66 (active)
ITGA2 (lysine site: K1046) (UniProt P17301)	6.48
PDIA3 (lysine site: K347) (UniProt P30101)	5.72
NUMA1 (lysine site: K1475) (UniProt Q14980)	5.25
UniProt P04439 (lysine site: K92)	3.31
UniProt Q15149 (lysine site: K4513)	1.42 (active)
UniProt Q8WXI7 (lysine site: K13558)	5.1
UniProt O95490 (lysine site: K494)	1.07 (active)
